Bioassay records (PubChem)
FBW7 act: activators of human E3 ligase FBW7; AlphaScreen FBW7–phospho-cyclin E peptide binding, activator screen; normalized activity (activation), % at 26.1 µM; hit rate 0.13% among 650,000; AID 1259310; in the data active means normalized activity above about 1.9%;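 further: purified mutant Fbw7 with reduced substrate affinity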
MITF inh: inhibitors of human MITF | AlphaScreen MITF homodimerization, bead proximity signal | inhibition, % at 2.6 µM | hit rate 0.91% among 650,000 | AID 1259374; in the data active means inhibition above about 50%
Target sequence (O75030 whole entry, looked up): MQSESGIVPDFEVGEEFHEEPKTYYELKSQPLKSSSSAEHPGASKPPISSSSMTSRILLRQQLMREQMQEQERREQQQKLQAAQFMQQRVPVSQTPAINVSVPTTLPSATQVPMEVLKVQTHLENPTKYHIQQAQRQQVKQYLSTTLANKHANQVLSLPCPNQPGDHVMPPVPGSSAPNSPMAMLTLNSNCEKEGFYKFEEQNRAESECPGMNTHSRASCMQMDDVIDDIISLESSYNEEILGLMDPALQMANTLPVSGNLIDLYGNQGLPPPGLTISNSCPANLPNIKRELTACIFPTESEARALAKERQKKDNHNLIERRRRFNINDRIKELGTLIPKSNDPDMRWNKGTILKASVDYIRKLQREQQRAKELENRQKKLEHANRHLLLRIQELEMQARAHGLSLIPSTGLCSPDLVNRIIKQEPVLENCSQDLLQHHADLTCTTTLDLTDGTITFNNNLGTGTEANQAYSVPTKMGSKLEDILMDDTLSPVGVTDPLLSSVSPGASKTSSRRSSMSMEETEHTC
GPR151 ag: human GPR151 activation | activation, % at 11.2 µM | hit rate 1% among 650,000 | Q8TDV0 | PathHunter beta-arrestin GPR151 cells, luminescence; in the data active means activation above about 4.9%
TEAD-YAP block: TEAD-YAP interaction inhibition | HEK-TIYL cells, TEAD-Gal4/YAP UAS-luciferase luminescence | inhibition, % at 9.12 µM | hit rate 1.4% among 640,000; in the data active means inhibition above about 32%
GPR151 conf act: human GPR151 activation, confirmation screen. activation, % at 11.2 µM. GPR151 PathHunter beta-arrestin cells, luminescence, 90 min; % of EA-reagent control over plate median. 6,700 tested, under 10 active. AID 1508609. shares compounds with GPR151 ag;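 active means mean percent activation across replicates above the confirmation screen cutoff of 4.91%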
GPR119 counter: activates human GPR119 in a GPR151 counter-screen. shares compounds with GPR151 ag. GPR119 PathHunter beta-arrestin cells, luminescence, 90 min; 0 = compound-well median, 100 = enzyme-acceptor control. activation, % at 11.2 µM. hit rate 0.3% among 6,700;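 active means mean percent activation in the counterscreen above 29.09%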;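 further: counterscreen on off-target GPR119 to flag nonselective hits from the GPR151 activator screen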
A number is an active result; - = inactive; . = no result given; ! = not confirmed by another sample. This is a sample that favours compounds with a hit; in the whole collection about 3.5% have one here.

SMILES	FBW7 act	MITF inh	GPR151 ag	TEAD-YAP block	GPR151 conf act	GPR119 counter
COc1ccc(CC(=O)N2CCN(Cc3nc(-c4ccc(Cl)cc4)cs3)CC2)cc1OC	-	-	15	61	-	-
CCOc1ccc(N2C(=O)NC(=O)/C(=C/c3ccc(O)c(O)c3)C2=O)cc1	-	-	-	-	.	.
CC1N=C(c2ccccc2)c2ccccc2N(CC(=O)NCc2ccccc2)C1=O (configuration not stated)	-	-	-	-	.	.
COc1cc(OC)cc(C(=O)NC(=S)N2CC3CC(C2)c2cccc(=O)n2C3)c1 (configuration not stated)	-	-	7.5	-	-	-
CCCN(CCC)[C@@H]1CCc2c(F)ccc(O)c2C1	-	-	8.5!	-	-	-
CCOc1cccc(CNC2CN3CCC2CC3)c1 (configuration not stated)	-	-	6.9	-	-	-
Cn1nc(-c2nonc2N)nc1-c1nonc1N	-	-	-	-	.	.
C=CCN1C(=O)/C(=C/c2ccc(Cl)cc2Cl)C(=O)NC1=S	-	-	9.1	-	-	-
O=C1C2CC=C(Cl)CC2C(=O)N1CCN1CCCCC1 (configuration not stated)	-	-	-	-	.	.
COc1ccc2oc3c(c2c1)NC(=O)CN=C3c1ccc(F)cc1	-	-	-	-	.	.
Cc1cc2oc(=O)c3c(c2c(O)c1CN1CCN(C)CC1)CCCC3	-	-	9.3	-	-	-
CCC(C)N1CCN(Cc2cccc(F)c2)CC1 (configuration not stated)	-	-	-	-	.	.
Cc1ccccc1NC(=O)C1C(C)(C)C1(C)C	-	-	9.3	-	-	-
COc1ccc(-c2nc(CSCC(=O)N3CCC4(CC3)OCCO4)c(C)o2)cc1OC	-	-	-	-	.	.
O=C(Cn1cc2c(n1)CCCCC2)N1CCC2(CC1)OCCO2	-	-	-	-	.	.
CCCCNC(=O)N1c2ccc(C)cc2C2CN(C)CCC21 (configuration not stated)	-	-	5.9	-	-	-
O=C1Nc2ccc(Cl)cc2C(c2ccccc2Cl)=NC1O (configuration not stated)	-	-	6.8	-	-	-
CC1CCc2c(cnc3scn[n+]23)C1 (configuration not stated)	-	-	-	-	.	.
CCCCCC(=O)N1c2ccc(C)cc2C2CN(C)CCC21 (configuration not stated)	-	-	-	-	.	.
O=[N+]([O-])C1N=Nc2nncn21 (configuration not stated)	-	-	-	-	.	.
COc1cccc(OC)c1C1=NCC(=O)Nc2c1oc1ccc(Br)cc21	-	-	5.7	58.3	-	-
O=c1oc2ccccc2c(O)c1C(c1ccc2c(c1)OCO2)c1c(O)c2ccccc2oc1=O	-	-	15	-	-	-
CCN(CC)c1ccc(/C=C\[N+](=O)[O-])c(C)c1	-	-	6.7	-	-	-
CCOc1ccc(-n2c(/C=C/c3ccccc3)nc3ccccc3c2=O)cc1	-	-	6.9	-	-	-
O=C(CN1CC=C(c2ccccc2)CC1)NCc1ccccc1Cl	-	-	-	-	.	.
SMILES	FBW7 act	MITF inh	GPR151 ag	TEAD-YAP block	GPR151 conf act	GPR119 counter
Cc1cc(C)cc(-n2c(/C=C\c3ccccc3F)nc3ccccc3c2=O)c1	-	-	-	-	.	.
O=C1CC(c2cnc[nH]2)C2(CCCCC2)O1 (configuration not stated)	-	-	7.9	-	-	-
Cc1csc(NC(=O)c2cccn(Cc3ccc(Cl)cc3)c2=O)n1	-	-	4.9	-	-	-
COc1ccc(CN2CCN(Cc3ccc(OC)cc3)CC2)cc1	-	-	-	-	.	.
COc1ccc(C(CN(C)C)C2(O)CCCCC2)cc1 (configuration not stated)	-	-	8.7!	-	-	-
Cc1nc(SCc2ccccc2)[nH]c(=O)c1CC(=O)N1CCN(Cc2ccccc2)CC1	-	-	6.2	-	-	-
CCN1CC2(COC)CC[C@H](O)C34C5C[C@@H]6C(OC)C[C@@](O)(C5[C@H]6OC(C)=O)[C@@H](CC23)[C@@H]14 (some centres not stated)	-	-	5.4	-	-	-
CC(C)=CC1C(C(=O)OCn2ncn(Cc3ccccc3)c2=S)C1(C)C (configuration not stated)	-	-	-	-	.	.
O=c1c2ccccc2nc(/C=C/c2ccccc2)n1-c1ccc(Cl)cc1	-	-	4.9	-	-	-
CN1CC=C(c2noc(CCC(=O)N3CCN(c4ccccn4)CC3)n2)CC1	-	-	-	-	.	.
N/C(=N\[N+](=O)[O-])N/N=C\c1ccc(-c2ccccc2C(=O)O)o1	-	-	-	-	.	.
CC(=O)c1ccc(N2CCN(Cc3cccc(Cl)c3)CC2)cc1	-	-	-	-	.	.
CC(=O)Nc1ccc(S(=O)(=O)N2CC3CC(C2)c2cccc(=O)n2C3)cc1 (configuration not stated)	-	-	-	-	.	.
C[C@@H]1O[C@H](C[N+](C)(C)C)C[C@H]1O	-	-	5.9!	-	-	-
COc1ccc(CCNCc2cccc(OC)c2)cc1	-	-	-	-	.	.
C=CCOC(=O)C1C2NC(=S)N(c3cccc(Cl)c3)C1(C)Oc1ccccc12 (configuration not stated)	-	-	10.0	-	-	-
CN(C)C(=O)Oc1cccc(-c2c(C#N)c(N)n3c(nc4ccccc43)c2C#N)c1	-	-	-	-	.	.
N#CCC(=O)NN1Cc2ccccc2C1=N	-	-	6.8	-	-	-
Cc1ccc(C)c(NC(=O)c2c(O)c3ccccc3n(CCC(C)C)c2=O)c1	-	-	-	-	.	.
Nc1ncnc2c1ccn2[C@@H]1O[C@H](CO)[C@@H](O)[C@H]1O	-	-	7.1	100.3	5.9	-
COc1cccc(CN2CCN(c3ccc([N+](=O)[O-])cc3)CC2)c1	-	-	-	-	.	.
O=C(O)CCn1cc(C=C2C(=O)NC(=O)NC2=O)c(-c2ccc(Br)cc2)n1	-	-	5.4	-	-	-
COc1cccc(CN2CCN(C(C)C)CC2)c1	-	-	-	-	.	.
C[C@H](N)[C@H](O)c1ccc(O)c(O)c1	-	84	5.7!	-	-	-
CN1CCN(c2nc3ccc([N+](=O)[O-])cc3s2)CC1	-	-	-	-	.	.
